Assay results reported in ChEMBL document CHEMBL4513141, “CO-ADD screening of NIH (USA) - Clinical Collection” (2021).
Measured potencies and affinities stand elsewhere.

Each molecule was assayed on Staphylococcus aureus. Settings: Concentration 20 uM; ASSAY_TEST Inhibition of Bacterial Growth; detection method Absorption (OD600); MEDIA CAMHB; plate type 384well; NBS; CORNING #3640; time 18 hr.

SMILES	Inhibition [%]
CN(C)C(=O)Oc1ccc[n+](C)c1.[Br-] [PYRIDOSTIGMINE BROMIDE]	10.54
Nc1ccc(S(=O)(=O)c2ccc(N)cc2)cc1 [DAPSONE]	-0.58
Cc1ncc([N+](=O)[O-])n1CC(C)O (configuration not stated) [SECNIDAZOLE]	11.92
CC1=C(/C=C/C(C)=C/C=C/C(C)=C/C(=O)O)C(C)(C)CCC1 [TRETINOIN]	13.92
CNCCC=C1c2ccccc2CCc2ccccc21.Cl [NORTRIPTYLINE HYDROCHLORIDE]	3.19
COc1ccc(Cl)cc1C(=O)NCCc1ccc(S(=O)(=O)NC(=O)NC2CCCCC2)cc1 [GLYBURIDE]	-3.01
COc1ccc(-c2cc(=O)c3c(OC)c(OC)c(OC)c(OC)c3o2)cc1OC [NOBILETIN]	13.24
CN1CCN(CCCN2c3ccccc3Sc3ccc(Cl)cc32)CC1.O=C(O)/C=C\C(=O)O.O=C(O)/C=C\C(=O)O [PROCHLORPERAZINE MALEATE]	13.38
Nc1nc2c(ncn2COC(CO)CO)c(=O)[nH]1 [GANCICLOVIR]	7.88
C#C[C@]1(O)CC[C@H]2[C@@H]3CCc4cc(OC)ccc4[C@H]3CC[C@@]21C [MESTRANOL]	8.43
NC(Cc1cc(I)c(Oc2ccc(O)c(I)c2)c(I)c1)C(=O)O (configuration not stated) [RATHYRONINE]	11.14
CC(C)NCC(O)COc1ccc(COCCOC(C)C)cc1.CC(C)NCC(O)COc1ccc(COCCOC(C)C)cc1.O=C(O)/C=C/C(=O)O (configuration not stated) [BISOPROLOL FUMARATE]	7.74
